Most compounds without a hit are left out; they make up all but 4.6% or so of the library.
hgDAF-12 ag: hgDAF-12 agonism, primary luciferase screen; HEK293 GAL4-hgDAF12 UAS-luciferase reporter, agonist luminescence; normalized to butyrate control; activation, % at 6.8 µM; hit rate 1.8% among 370,000; AID 687014;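 active means activation above a cutoff set at the mean of all screened compounds plus 3 SD, cut at about 10% in these data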;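 further: 0% = DMSO wells and 100% = sodium butyrate wells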
Wee1 degr inh: inhibitors of human Wee1 degradation. HeLa Luc-Wee1K328M stability, luciferase luminescence; 100% = proteasome inhibitor MG132 effect. P30291. hit rate 1.2% among 220,000. AID 1321. reporter increase, % at 5 µM;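 active means activation above the mean of all tested compounds plus 3 SD, set per screening run, cut at about 8.8% in these data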;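 further: cells exposed to compound for 20 h before luminescence read; 0% = DMSO alone and 100% = MG132 at 30 µM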
Target sequence (P30291 whole entry K328M): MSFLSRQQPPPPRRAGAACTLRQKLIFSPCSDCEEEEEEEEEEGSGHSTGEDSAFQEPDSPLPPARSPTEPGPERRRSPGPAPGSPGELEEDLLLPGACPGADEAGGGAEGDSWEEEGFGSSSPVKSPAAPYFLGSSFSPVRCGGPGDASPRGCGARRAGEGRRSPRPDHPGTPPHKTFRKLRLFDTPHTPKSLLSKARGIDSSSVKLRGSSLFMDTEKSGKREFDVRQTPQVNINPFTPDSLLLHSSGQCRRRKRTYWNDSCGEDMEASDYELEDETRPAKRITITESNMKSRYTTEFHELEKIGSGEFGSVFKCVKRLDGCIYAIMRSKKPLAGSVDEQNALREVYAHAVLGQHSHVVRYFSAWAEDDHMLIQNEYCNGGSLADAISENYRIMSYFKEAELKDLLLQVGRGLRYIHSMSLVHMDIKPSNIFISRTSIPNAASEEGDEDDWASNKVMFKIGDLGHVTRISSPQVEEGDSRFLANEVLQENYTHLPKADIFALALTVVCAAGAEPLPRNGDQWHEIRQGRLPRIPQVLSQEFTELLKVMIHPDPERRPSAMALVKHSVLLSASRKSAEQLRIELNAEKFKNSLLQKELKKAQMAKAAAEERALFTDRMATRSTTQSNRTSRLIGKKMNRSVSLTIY
DAX1 inh-1: NR0B1 (DAX1) inhibition; inhibition, % at 6.75 µM; HEK293 Gal4-DAX1 luciferase reporter, luminescence; hit rate 0.99% among 340,000; P51843;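 active means inhibition above the mean over all tested compounds plus 3 SD, cut at about 4.2% in these data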;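 further: 0% = DAX1-transfected cells with DMSO and 100% = empty-vector control cells with DMSO; inhibition shows as a rise in luminescence from relieved DAX1 repression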
hcDAF-12 act: activates DAF-12 receptor from parasite H. contortus; HEK293 hcDAF-12 lit1-tk-luc reporter, luminescence; 0% DMSO, 100% Δ7-dafachronic acid; activation, % at 6.8 µM; hit rate 1.4% among 370,000;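 active means activation above the mean of all tested compounds plus 3 SD, cut at about 5.5% in these data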;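 further: 100% = response to 3 µM Δ7-dafachronic acid high control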
DAX1 inh-2: DAX1 (NR0B1) inhibition, primary screen; HEK293T StAR-luciferase reporter, SF-1/DAX-1 repression relief; inhibition, % at 6.8 µM; hit rate 1.1% among 370,000;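 active means inhibition above the mean over all tested compounds plus 3 SD, cut at about 3.6% in these data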;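 further: 0% = DAX-1 cells with DMSO and 100% = cells lacking DAX-1 with DMSO; higher inhibition means more luminescence from relief of DAX-1 repression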
ssDAF12 agonist: S. stercoralis DAF-12 activation, primary screen. HEK293 ssDAF-12/GRIP1 lit1-tk-luc reporter, luminescence; % of 3 µM dafachronic acid response. activation, % at 6.8 µM. hit rate 1% among 370,000. AID 652126;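 active means activation above the mean over all tested compounds plus 3 SD, cut at about 0.9% in these data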;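 further: 0% = DMSO-only wells and 100% = 3 µM delta7-dafachronic acid wells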
The depositor's hits bear a star; x = no result shown.

SMILES	hgDAF-12 ag	Wee1 degr inh	DAX1 inh-1	hcDAF-12 act	DAX1 inh-2	ssDAF12 agonist
Cc1ccc(C(=O)Nc2ccccc2OC(F)F)cc1	11*	-2	-1	0	-1	-1
CC(C)C(=O)OCCCN1CCC2(CCC(c3ccccc3)CC2)C1=O (centres undefined)	2	x	x	-2	0	-1
CCCc1cc(=O)oc2cc(C)cc(OCC(=O)N3C[C@H]4C[C@@H](C3)c3cccc(=O)n3C4)c12	0	x	x	-1	1	-2
Cc1ccccc1-c1nnc(Cc2ccccc2)o1	12*	7	1	1	2	-1
CSc1ccccc1NC(=O)CN(C)C(=O)c1ccc(-n2cccn2)cc1	0	x	0	-1	3	-1
COc1cc(/C=C(\C#N)C(=O)Nc2cccnc2)ccc1OC(C)C	-2	11*	1	-1	0	-1
c1ccc(COc2ccc3nocc3c2)cc1	11*	x	4	4	1	-1
CCOC(=O)C1CCCN(CC(=O)N(C)c2c(N)n(Cc3ccccc3)c(=O)[nH]c2=O)C1 (centres undefined)	2	x	0	-1	1	-1
COc1cc(-c2cnc3c(NC=O)cc(-c4ccccc4)cn23)cc(OC)c1OC	-3	x	x	-3	4.2*	-2
Cc1ccc(C)c(NC(=O)C(=O)NCCCN2CCOCC2)c1	11*	-4	1	-1	0	-1
CCOC(=O)c1ccc2[nH]c3ccccc3c2c1	11*	6	8.0*	3	1	0
CCn1c(C(C)NC(C)=O)nc2ccccc21 (centres undefined)	12*	-2	0	4	3	0
CCc1nnc(NC(=O)Cc2ccc(OC)c(OC)c2)s1	-3	-3	5.1*	-2	0	-2
CC(=O)N1CCCN(C(=O)CCn2nnc3ccccc32)CC1	0	x	x	-1	0	-1
O=C(CN1CCN(C(=O)C2CCN(C(=O)/C=C/c3ccccc3)CC2)CC1)Nc1ccc(F)cc1	0	x	0	1	-1	-1
Cn1nnnc1SCc1csc(Nc2ccccc2)n1	8	2	2	0	0	-1
O=C(N=C1N=C2C=CC=CN2Cc2ccccc21)c1ccc(S(=O)(=O)N2CCCC2)cc1	8	1	2	3	1	-2
COCCN(CCOC)S(=O)(=O)c1ccc(C(=O)Nc2nnc(C3CC3)o2)cc1	0	9.4*	1	-1	2	0
Cc1ccc(/C=N/N2CCOCC2)s1	0	-1	5.6*	2	2	-1
Cc1cc(=O)oc2cc(OC(C)C(=O)NCC3CCC(C(=O)O)CC3)c(Cl)cc12 (centres undefined)	1	x	2	0	1	-1
O=C(NCC1CCCCC1)c1cccc(S(=O)(=O)N2CCCC2)c1	2	x	2	0	2	-1
O=C1CSC(c2ccccn2)N1c1ccc(F)cc1F (centres undefined)	-2	9.9*	1	-1	0	-1
COc1ccc(/C=N/Nc2nncc3ccccc23)c(OC)c1	7	8.9*	1	4	4	-1
CCc1c(C(=O)Nc2cc(C)ccc2OC)[nH]c(C)c1C(C)=O	1	-2	0	5.6*	-1	0
Nc1ccc2nc(-c3ccccc3)c(-c3ccccc3)nc2c1	-5	x	2	-1	0	-1
SMILES	hgDAF-12 ag	Wee1 degr inh	DAX1 inh-1	hcDAF-12 act	DAX1 inh-2	ssDAF12 agonist
CCc1ccccc1NC(=O)c1ccc(NCCc2ccccc2)c([N+](=O)[O-])c1	0	-3	4.4*	-2	1	-1
O=C(CNC(=O)Cc1ccccc1)NCc1cccc(C(F)(F)F)c1	0	x	-1	-2	0	0
CCCCN1C(=O)C(CC(=O)NCCN2CCOCC2)CC(C(=O)N(CC)CC)=C1C (centres undefined)	0	x	0	-1	0	-1
O=C(c1ccc(-c2ccccc2)cc1)N1CCN(c2ccccc2)CC1	5	x	4.8*	1	0	1
O=C(CN1C(=O)c2ccccc2S1(=O)=O)NCc1c(F)cccc1F	1	x	4.9*	0	0	-1
O=C(Nc1c(C(=O)O)oc2ccc(Br)cc12)c1ccccc1	x	13*	0	x	x	x
CCOC(=O)N1CCN(C(=O)c2ccc3c(c2)N(Cc2ccccc2)CCS3)CC1	-2	x	0	0	-2	-2
COc1cc([N+](=O)[O-])ccc1NC(=O)CN1C(=O)NC2(CCCCC2C)C1=O (centres undefined)	0	x	1	-1	0	-2
Cc1ccc2nc(-c3ccsc3)c(NC3CCCC3)n2c1	5	10*	0	0	0	-2
CCCc1cc(=O)oc2cc(OCC(=O)Nc3ccccn3)ccc12	9	x	1	1	4.0*	0
Cn1c(CCN2CCOCC2)nc2cc(NC(=O)COc3ccccc3)ccc21	-3	9.1*	-1	-1	-1	-2
CCCCCn1nnnc1C1(C)CCCCC(=O)N1Cc1ccco1 (centres undefined)	-1	x	x	-2	-1	-1
CC1(C(=O)NCc2cccnc2)Cc2c(-c3cccc(C(F)(F)F)c3)ccnc2O1 (centres undefined)	-6	x	x	-4	-3	-2
CC(C)C[C@H]1COc2cccc(F)c2S(=O)(=O)N1Cc1cn(Cc2ccc(Cl)cc2)nn1	-3	x	x	1	0	-1
CC(=O)NN1C(=O)/C(=C2/Sc3ccccc3N2C)SC1=S	-2	x	1	4	0	0
COc1ccc(N2CCN(Cc3nc4ccccc4n3C)CC2)cc1	-2	1	2	4	-1	1.8*
NNC(=O)C(=O)NCCCN1CCOCC1	-3	0	5.7*	2	0	-1
COC(=O)[C@]12C[C@H](CC(=O)N3CCN(C(=O)c4ccco4)CC3)C(=O)N(Cc3ccccc3)C1=C[C@H](COCc1ccccc1)O[C@@H]2C	-3	x	x	-2	0	-2
NC(=O)c1cnc(Cc2c[nH]c3ccccc23)c(I)c1	-1	x	x	2	-1	0.9*
CCC(=O)c1ccc(OC(=O)C2CCN(C3=NS(=O)(=O)c4ccccc43)CC2)cc1	0	x	0	-2	0	-1
CNCC(O)CN(c1ccccc1)c1ccccc1 (centres undefined)	1	9.7*	1	0	1	-1
COc1ccc(-c2cc(C(=O)OCC(=O)c3c(N)n(C)c(=O)n(C)c3=O)c3ccccc3n2)cc1	4	-1	-1	1	0	-2
CN1N=C2c3ccccc3CCC2C1c1ccc(F)cc1 (centres undefined)	2	3	x	5	0	0

Screening data as filed in PubChem.
